Experimental findings from PubChem BioAssay (NCATS) are described below.

Results filed as inconclusive are left out. Entries that show only a call come without a potency. Active and inactive are the calls of the source. Calls follow the shape of the dose curve; as a rule, active = well fitted inhibition curve with a large enough effect; inconclusive = small, poorly fitted or top-dose-only effect; inactive = flat fitted curve, though single readings scatter.

The experiment relates to MCC-26. Kind of experiment: qHTS assay to identify novel small-molecules to repurpose for Merkel cell carcinoma treatment (AID 1296009). Also: nearly all actives have a fitted effect of over 60% in size. The conditions noted are these: MCC and control cell lines, CellTiter-Glo viability, 72 h; series mostly up to 46 µM. In outline: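 Cells were treated for 72 hr at 37 degree celsius with compounds in 8- or 11-point dose response. Viability was read by CellTiter-Glo luminescence, normalized to no-cell (cytotoxicity) and DMSO controls.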
For orientation: Quantitative high-throughput screening tests each substance at several concentrations.
For `COc1ccc(-c2coc3cc(O)ccc3c2=O)cc1`, the Potency entry was “inactive”. As to `CN(C)c1cc(NC(=O)CNC(C)(C)C)c(O)c2c1C[C@@H]1C[C@H]3[C@H](N(C)C)C(=O)C(C(N)=O)=C(O)[C@@]3(O)C(=O)C1=C2O`, the Potency entry was “inactive”. In the case of `CCN(CC)C(=O)c1ccc(O)c(OC)c1` it was “inactive”; in that of `CC(C)NCC(O)COc1cccc2[nH]ccc12` (configuration not stated), “inactive”. On to `O=c1cc(CN2CCOCC2)occ1OCCCCCSc1ccnc2cc(C(F)(F)F)ccc12`, for which the Potency entry was “inactive”. For `OC[C@H]1O[C@@H](n2cnc3c2NC=NC[C@@H]3O)C[C@H]1O`, the Potency entry is “inactive”. For the molecule `COc1ccc(-c2cc(=O)c3c(O)cc(O)cc3o2)cc1O`, the Potency result is “inactive”.

Consider `O=C(OCC#CCSc1nnc(-c2cccc3ccccc23)o1)c1cc2ccccc2s1`, for which the Potency result is “inactive”.

Turning to `CCC(CC)[C@H](NC(C)=O)[C@@H]1[C@H](O)[C@@H](C(=O)O)C[C@@H]1N=C(N)N`, the Potency result is “inactive”. As to `CCN(CC)CCOc1ccc(C(=C(Cl)c2ccccc2)c2ccccc2)cc1`, the Potency result was “inactive”. On to `COC(=O)C1=CO[C@@H](O)[C@@H]2C(CO)=CC[C@@H]12`, for which the Potency result was “inactive”.

With `Nc1ncnc2ccccc12`, the Potency entry was “inactive”. In the case of `CN1C[C@H]2c3ccccc3Oc3ccc(Cl)cc3[C@@H]2C1`, the Potency result is “inactive”. As to `CO[C@H]1C[C@@H]2CC[C@@H](C)[C@@](O)(O2)C(=O)C(=O)N2CCCC[C@@H]2C(=O)O[C@H]([C@@H](C)C[C@@H]2CC[C@H](O)[C@H](OC)C2)CC(=O)[C@H](C)C=C(C)[C@@H](O)[C@@H](OC)C(=O)[C@H](C)C[C@H](C)C=CC=CC=C1C`, the Potency result was “inactive”. As for `CC(C)C(C)C=CC(C)C1CCC2C3=CC=C4CC(O)CCC4(C)C3CCC21C` (configuration not stated), the Potency result was “inactive”. Consider `O=C1Nc2ccc(Cl)cc2C(C#CC2CC2)(C(F)(F)F)O1` (configuration not stated), for which the Potency entry is “inactive”. As to `Cc1[nH]c(C=C2C(=O)Nc3ccc(S(=O)(=O)Cc4c(Cl)cccc4Cl)cc32)c(C)c1C(=O)N1CCC[C@H]1CN1CCCC1`, the Potency result was “inactive”. Consider `Cc1c[nH]c(C=C2C(=O)Nc3ccccc32)c1CCC(=O)O`, for which the Potency result was “inactive”.

For the molecule `CCOC1OC(=O)C[C@H]1NC(=O)[C@@H]1CCCN1C(=O)[C@@H](NC(=O)c1ccc(N)c(Cl)c1)C(C)(C)C` (some centres not stated), the Potency result is “inactive”.

As to `O=C(O)C(O)Cc1ccc(O)c(O)c1` (configuration not stated), the Potency result is “inactive”. With `CC=C(C)C(=O)O[C@H]1C(C)=C[C@]23C(=O)[C@@H](C=C(CO)[C@@H](O)[C@]12O)[C@H]1[C@@H](C[C@H]3C)C1(C)C`, the Potency result was “inactive”. Consider `COc1ccc2cccc(CCNC(C)=O)c2c1`, for which the Potency result was “inactive”. In the case of `O=c1c(O)c(-c2ccc(O)cc2)oc2cc(O)cc(O)c12` it was “inactive”; in that of `Nc1ncnc2c1ncn2[C@@H]1O[C@H](CO)C[C@@H]1O`, “inactive”.

In the case of `C[N+](C)(C)CCCCCC[N+](C)(C)C`, the Potency entry is “inactive”. In the case of `NC(=O)NN=Cc1ccc([N+](=O)[O-])o1` it was “inactive”.

As to `CC(=O)N[C@@H](CS)C(=O)O`, the Potency entry is “inactive”.
